Out of some 320,000 compounds screened, about 22,000 (6.9%) were called active. Where a call stands in place of a potency, no number is given. Inconclusive results (about 27%) are left out. The sample holds actives, similar compounds and a random draw of the others, so the mix is not that of the screen. A number with no mark means an inactive call. The call rests on the fitted dose curve; in most records, active means well fitted inhibition curve with a large enough effect; inconclusive means small, poorly fitted or top-dose-only effect, or another doubt; inactive means no such curve, though single readings can be large or run the other way.
Test: Primary qHTS for delayed death inhibitors of the malarial parasite plastid, 96 hour incubation
Settings: P. falciparum luciferase reporter growth; series mostly up to 28.7 µM
How it was run: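 P. falciparum expressing integrated firefly luciferase grown in erythrocytes (2% hematocrit, 0.05% parasitemia final) with compounds for 96 hours at 37 C, 5% CO2. Growth inhibition read as loss of luminescence after adding luciferase detection reagent.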
Potency means the concentration at half of the fitted maximal effect.

Row | SMILES | Potency | activity change, negative = inhibition
1 | O=C1/C(=C/c2coc3ccc(O)cc3c2=O)SC(=S)N1c1ccccc1 | inactive | –
2 | CN(CC(=O)Nc1ccc(F)cc1)CC(=O)N1CCCCC1 | inactive | –
3 | Cc1ccc2c(c1)C1CN(C)CCC1N2C(=O)c1ccccc1NS(=O)(=O)c1ccc(F)cc1C (stereo unspecified) | 9.28 µM (active) | –
4 | Cc1cc(C)c(S(=O)(=O)n2cc(C(C)C(N)C(=O)O)c3ccccc32)c(C)c1 (stereo unspecified) | inactive | –
5 | CCCCc1nc(SCC(=O)Nc2nnc(C(C)C)s2)n[nH]1 | inactive | –
6 | O=C(NCc1cccs1)c1ccc(Br)o1 | inactive | –
7 | CCCCOC(=O)c1[nH]c(C)c(C(=O)OC)c1C | inactive | –
8 | CCOc1ccc(C(=O)COC(=O)c2ccc(-n3cnnn3)cc2)cc1 | inactive | –
9 | CCCCn1c(=S)[nH]c2cc(S(=O)(=O)N3CCCCC3)ccc21 | 9.28 µM (active) | –
10 | Nc1nc(SCC(=O)Nc2cc(C(F)(F)F)ccc2Cl)[nH]c(=O)c1NC(=O)c1ccco1 | inactive | –
11 | CCOC(=O)c1sc(NC(=O)CSc2ncccn2)c(C#N)c1C | inactive | –
12 | CC(NC(=O)Nc1cccc([N+](=O)[O-])c1)c1ccc2c(c1)OCO2 (stereo unspecified) | 2.08 µM (active) | –
13 | O=C(Nc1ccc(F)cc1)C1CCCN(S(=O)(=O)c2ccc(-n3cnnn3)cc2)C1 (stereo unspecified) | inactive | –
14 | COC(=O)c1ccc(Nc2ncnc3sccc23)cc1 | inactive | –
15 | O=C(COC(=O)Cc1ccccc1F)NNC(=O)c1ccc(Cl)cc1 | inactive | –
16 | CCCn1nc(C(=O)Nc2ccc3nc(C)sc3c2)c2ccccc2c1=O | inactive | –
17 | CCn1c(SCC(=O)NC2CC2)nnc1-c1ccccc1OC | inactive | –
18 | CCNC(=S)N(CCN(CC)CC)Cc1cc2cc3c(cc2[nH]c1=O)OCCO3 | inactive | –
19 | COc1ccc2c(C)cc(SCC(=O)NCC3CCCO3)nc2c1 (stereo unspecified) | inactive | –
20 | CC1(C)C(C=C(Cl)Cl)C1C(=O)N(Cc1ccc(Cl)cc1)C1CCS(=O)(=O)C1 (stereo unspecified) | 11.7 µM (active) | –
21 | CC(=O)c1c(C)n(-c2ccc(C)cc2)c2ccc(O)cc12 | 7.38 µM (active) | –
22 | CC(=O)Nc1cccc([N+](=O)[O-])c1 | inactive | –

Row | SMILES | Potency | activity change, negative = inhibition
23 | OCC[C@H]1C[C@@H](O)[C@H](O)[C@]2(OCCCc3ccccc32)O1 | inactive | –
24 | O=C(Nc1c2c(nn1-c1ccccc1)CS(=O)(=O)C2)C1CCCC1 | inactive | –
25 | Cc1cccc(C(C)C)c1NC(=O)COC(=O)C1CC(=O)N(Cc2ccccc2)C1 (stereo unspecified) | inactive | –
26 | O=C(CSc1nnc(-c2cccs2)n1Cc1ccccc1)N1CCc2ccccc2C1 | 10.4 µM (active) | –
27 | O=C(Nc1nc2c(F)cc(F)cc2s1)C1COc2ccccc2O1 (stereo unspecified) | inactive | –
28 | COc1ccc(CNC(=O)C2CCN(C(=O)c3ccccc3)CC2)cc1 | inactive | –
29 | Cc1ccc(N2CC(C(=O)Nc3cc(Cl)ccc3-n3cncn3)CC2=O)cc1 (stereo unspecified) | inactive | –
30 | OC(CNC1CCCC1)COc1ccc(F)cc1 (stereo unspecified) | inactive | –
31 | Clc1ccc(Cn2ncc3c(NCc4cccnc4)ncnc32)cc1 | inactive | –
32 | CC(=O)Nc1ccc(NC(=O)CSc2ncnc3c2cnn3Cc2ccccc2)cc1 | inactive | –
33 | O=C1c2ccccc2S(=O)(=O)N1Cc1c(F)cccc1Cl | inactive | –
34 | CCOC(=O)c1c(CN2CCOCC2)n(-c2ccccc2)c2ccc(O)cc12 | inactive | –
35 | Cc1cc(NC(=O)Nc2c[nH]c(=O)[nH]c2=O)ccc1Br | inactive | –
36 | CCOC(=O)C1=C(N)N2C(=O)C(C)SC2=C(C(=O)OCC)C1c1cc(OC)c(OC)c(OC)c1 (stereo unspecified) | inactive | –
37 | CCN1CCN(CC(=O)Nc2sc3c(c2C#N)CCC3)CC1 | inactive | –
38 | O=C(c1ccco1)N1CCN=C1SCc1cccc(Cl)c1 | 10.4 µM (active) | –
39 | CN(CC(=O)Nc1cccc(F)c1)C(=O)C1CC(=O)N(CCc2ccccc2)C1 (stereo unspecified) | inactive | –
40 | CN(C(=O)CSc1nnc(C2CC2)n1C)C1CCCc2ccccc21 (stereo unspecified) | inactive | –
41 | CCOC(=O)c1c(NC(=O)CCl)sc(C(=O)N(CC)CC)c1C | 9.28 µM (active) | –
42 | O=C(COC(=O)Cc1c[nH]c2ccccc12)NCCc1ccccc1 | inactive | –
43 | CCOc1ccc(C(=O)N(Cc2ccc(N(C)C)cc2)C2CCS(=O)(=O)C2)cc1 (stereo unspecified) | – | 17.3% [at 5.75 µM]
44 | CCc1nnc(NC(=O)CSCc2cc(=O)n3cc(C)sc3n2)s1 | inactive | –

Row | SMILES | Potency | activity change, negative = inhibition
45 | O=S1(=O)N=C(N(CCO)/N=C/c2ccccc2F)c2ccccc21 | inactive | –
46 | Cc1ccc(C)c(OCC(=O)NNC(=O)C2CCC2)c1 | inactive | –
47 | COC(=O)C1=C(C)Nc2ncnn2C1c1cccnc1 (stereo unspecified) | inactive | –
48 | O=C(CCC(=O)c1cccs1)NC1CCCCCC1 | inactive | –
49 | CC(=O)c1cccc(NC(=O)C2COc3ccccc3O2)c1 (stereo unspecified) | 2.62 µM (active) | –
50 | CC(Sc1nnc(COc2ccccc2)n1-c1ccccc1)C(=O)O (stereo unspecified) | inactive | –
51 | COCCOC(=O)c1[nH]c2c(c1C)C(=O)CC(c1ccc(OC)cc1)C2 (stereo unspecified) | inactive | –
52 | COc1ccc(CNC(=O)CCC(=O)Nc2nnc(C(C)C)s2)cc1 | inactive | –
53 | COc1ccc(-c2cc(C(=O)N(C)Cc3ccccc3)c3ccccc3n2)cc1 | inactive | –
54 | COc1ccccc1CN1CCCC(N2CCN(c3ccc(F)cc3)CC2)C1 (stereo unspecified) | inactive | –
55 | COCCNC(=O)c1ccc(S(=O)(=O)c2ccc(Cl)cc2)c(NC(C)=O)c1 | inactive | –
56 | CC1(C)NC(=O)N(CC(=O)Nc2cc(C(F)(F)F)cc(C(F)(F)F)c2)C1=O | inactive | –
57 | COC(=O)c1ccc(/C=C2/C(=O)Oc3ccccc32)cc1 | inactive | –
58 | O=C1NN(c2ccccc2)C(=O)/C1=C/c1ccc(-c2cccc(C(=O)O)c2)o1 | inactive | –
59 | CCOc1ccc(S(=O)(=O)NCCCn2ccnc2)cc1NC(C)=O | 13.1 µM (active) | –
60 | O=C(NC1CCCC1)C(c1ccco1)N(C(=O)c1csnn1)c1ccccc1 (stereo unspecified) | inactive | –
61 | O=C(COC(=O)CNC(=O)C1CCCCC1)Nc1cccc(F)c1 | inactive | –
62 | COc1ccc(C(=O)NCCSc2ccccc2C)cc1 | 3.29 µM (active) | –
63 | O=C(CCc1c[nH]c2ccccc12)NCCOc1ccccc1 | inactive | –
64 | CCCc1ccc(OCC(O)CN2CCN(C(=O)OCC)CC2)cc1 (stereo unspecified) | inactive | –
65 | CCOC(=O)C1(S(=O)(=O)c2ccc(Cl)cc2)CCN(Cc2ccccc2)CC1 | 2.94 µM (active) | –
66 | NC(=O)C1CCN(C(=O)c2ccc3c(=O)n(Cc4cccc(Br)c4)c(=S)[nH]c3c2)CC1 | inactive | –

Row | SMILES | Potency | activity change, negative = inhibition
67 | COCCN1C(=O)C(=O)/C(=C(/O)c2ccc(S(=O)(=O)N3CCOCC3)cc2)C1c1ccc(OC)c(OC)c1 (stereo unspecified) | inactive | –
68 | COc1ccc(C2NC(=O)N(C)C(C)=C2[N+](=O)[O-])cc1 (stereo unspecified) | inactive | –
69 | COc1ccc2nc(N3CCCC(O)C3)c(C#N)cc2c1 (stereo unspecified) | inactive | –
70 | Cc1ccc(-c2cc(=O)c3ccc(F)cc3[nH]2)cc1 | 2.94 µM (active) | –
71 | CC(=O)Nc1ccc(S(=O)(=O)N2CCn3cccc3C2C)cc1 (stereo unspecified) | inactive | –
72 | Cc1ccc(S(=O)(=O)N2CCCCC2)cc1C(=O)N1CCN(CCO)CC1 | inactive | –
73 | CC1CCCN(S(=O)(=O)c2ccc(-c3ccc(=O)[nH]n3)o2)C1 (stereo unspecified) | inactive | –
74 | CCOC(=O)C1(Cc2cccc(OC)c2)CCN(Cc2csc(C(C)=O)c2)CC1 | inactive | –
75 | Cc1cc(NC(=O)c2ccc(F)cc2)ccc1NC(=O)c1ccco1 | inactive | –
76 | COc1ccc(-c2cc(C(=O)NCCCN3CCCC3=O)c3ccccc3n2)cc1OC | inactive | –
77 | O=C(CNC(=O)C12CC3CC(CC(C3)C1)C2)OCC(=O)N1CCCCC1 | inactive | –
78 | COc1cc(OC)c(C(=O)OCC(=O)N2CC(=O)Nc3ccccc32)cc1OC | inactive | –
79 | Cc1ccc(-c2cc(=O)c3ccc(Cl)cc3[nH]2)cc1 | inactive | –
80 | COc1ccc(NC(=O)CC2COc3ccccc3O2)c(OC)c1 (stereo unspecified) | inactive | –
81 | CC(=O)Nc1ccccc1OC(=O)N1CCOCC1 | inactive | –
82 | CCOC(=O)N1CCN(C(=O)CSc2nnc(-c3c[nH]c4ccccc34)n2CCOC)CC1 | inactive | –
83 | Clc1ccc(C[n+]2cc(-c3ccc(Cl)cc3)n3c2CCC3)cc1 | 0.37 µM (active) | –
84 | COc1ccc(CN(C)C(=O)c2cc(-c3ccc(C)cc3C)nc3ccccc23)c(OC)c1OC | 13.1 µM (active) | –
85 | O=C(CCn1nnc2ccccc2c1=O)N[C@@H](Cc1c[nH]c2ccccc12)C(=O)O | inactive | –
86 | COc1ccc2nc(SCC(=O)Nc3c(C)cc(C)cc3C)[nH]c2c1 | inactive | –
87 | COc1ccc(Cl)cc1NC(=O)CN(C)C(=O)c1ccc2n[nH]nc2c1 | inactive | –
88 | CC(C)[C@H](NC(=O)OCc1ccccc1)C(=O)OCc1ccccc1 | inactive | –

Row | SMILES | Potency | activity change, negative = inhibition
89 | O=C(Nc1nc(-c2ccncc2)cs1)C1COc2ccccc2O1 (stereo unspecified) | inactive | –
90 | COc1ccc2c(c1)OC(O)(C(F)(F)C(F)F)CC2=O (stereo unspecified) | 0.828 µM (active) | –
91 | O=C(Nc1nc(-c2ccc3c(c2)OCO3)cs1)c1ccncc1 | 4.15 µM (active) | –
92 | Cc1nc(C)c2c(c1C(F)(F)F)-c1ccccc1C2(F)F | 11.7 µM (active) | –
93 | COc1cccc(OCc2nnc3n2N=C(c2ccccc2)C(CC(=O)O)S3)c1 (stereo unspecified) | inactive | –
94 | Cc1cc(Br)ccc1NC(=O)CN(C)C(=O)CN1C(=O)NC2(CCCC2)C1=O | inactive | –
95 | CC1CCCN(C(C(=O)Nc2ccc(C(C)C)cc2)c2ccc3c(c2)OCO3)C1 (stereo unspecified) | inactive | –
96 | CCOC(=O)C1(S(=O)(=O)c2ccccc2)CCN(Cc2ccccc2)CC1 | inactive | –
97 | COCCN1C(=O)N(c2ccc(Cl)cc2)C(=O)C1CC(=O)Nc1cc(OC)cc(OC)c1 (stereo unspecified) | inactive | –
98 | CCC(C)N1C(=O)S/C(=C/c2ccc(Sc3nc4ccccc4[nH]3)o2)C1=O (stereo unspecified) | 1.65 µM (active) | –
99 | CCOC(=O)c1c(C)oc2ccc(OCC(=O)N(CC)CC)cc12 | inactive | –
100 | Cc1ccc(F)cc1NC(=O)N1CCCN(c2ccc(C(F)(F)F)cn2)CC1 | inactive | –
101 | COc1ccc(-c2c(NC(=O)c3ccco3)oc3ccc(Cl)cc3c2=O)cc1 | inactive | –
102 | O=C(Cc1c[nH]c2ccccc12)OCCOC(=O)Cc1c[nH]c2ccccc12 | 5.22 µM (active) | –
103 | CC(=O)c1cccc(NC(=O)C2CCN(C(=O)c3ccccc3Cl)CC2)c1 | inactive | –
104 | CCC(C)NC(=O)c1c(N)n(/N=C/c2cccs2)c2nc3ccccc3nc12 (stereo unspecified) | 10.4 µM (active) | –
105 | CC(=O)Nc1ccc(NC(=O)C2CCCN(S(=O)(=O)c3ccc(Cl)cc3)C2)cc1 (stereo unspecified) | inactive | –
106 | N#Cc1ccc(Cn2cc(C(=O)c3ccco3)c3ccccc32)cc1 | inactive | –

Reference: PubChem BioAssay AID504834 (National Center for Advancing Translational Sciences (NCATS), 2011)
